From PubChem BioAssay (NCI)
Compounds without any hit were thinned out: in the full panel of roughly 83,000, 20% have a hit.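 Treatment: one concentration, 48 hours, 96-well format. Scoring: percent growth, with anything below 10 considered active.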 The source made the active and inactive calls.

What follows are molecules tested on NCI-H226 lung (assay: NCI-60 one-dose screen, 48 h (100 = growth as untreated, 0 = no growth, -100 = all killed)). Settings: 10 µM.
Description: Growth inhibition of the NCI-H226 human Non-Small Cell Lung tumor cell line is measured as a screen for anti-cancer activity. Cells are grown in 96 well plates and exposed to the test compound for 48 hours. Compounds are tested at a single concentration, which is 10^-5 M for most compounds. The reported endpoint is percent growth (GI% or GIPRCNT), where numbers from 0 - 100% represent growth inhibition, and numbers from -100% - 0 represent cell death. For example, a value of 40 represents 60% growth inhibition. A value of 0 means no net growth occurred over the course of the experiment. A value of -40 indicates 40% of cells at the beginning of the experiment died by the end of the experiment. A value of -100 means all cells are dead at the end of the experiment.
NCI-60 Human Tumor Cell Lines Screen was performed using the standard one-dose NCI protocol, which is described in more detail at https://dtp.cancer.gov/discovery_development/nci-60/default.htm.
Compounds with GIPRCNT values below 10 were considered active. Activity score was based on GIPRCNT using the following formula: […]
Score is 0 for GIPRCNT values of 100 or above, 50 for GIPRCNT values of 0, and 100 for GIPRCNT values of -100.

Compound | growth
COc1ccc(C(C)=C(c2ccc(OCCCN(C)C)cc2)c2ccc(OCCCN(C)C)cc2)cc1 | -82.2% (active)
CCCSc1nc(NC2CC2)c(C#N)c(-c2ccc(OC)cc2)n1 | 99.4% (inactive)
COc1ccc(CN2[C@H](C(=O)NCCCCCCC(=O)NO)Cc3c([nH]c4ccccc34)[C@H]2C2CC2)cc1 | 28.1% (inactive)
COc1cc(OC(F)(F)F)ccc1C(=O)Nc1sc2c(c1C#N)CCC(=O)C2 | 87.9% (inactive)
C=CC(=O)Nc1ccc(C(=O)/C=C/c2ccc(N(C)CCF)cc2)c(O)c1 | -11% (active)
O=c1c2ccccc2nc(COc2ccccc2)n1/N=C/c1ccc(N2CCOCC2)cc1 | 37.9% (inactive)
O=c1nc(-c2ccccc2)cc(-c2cc3ccccc3nc2Cl)[nH]1 | 35.6% (inactive)
COc1ccc(-c2cc(C(=O)N=Nc3c(O)[nH]c4ccc(F)cc34)c3ccccc3n2)cc1 | 68.3% (inactive)
COc1cccc(-c2ccnc(/N=C(\N)Nc3ccc(S(=O)(=O)Nc4nc(C)cc(C)n4)cc3)n2)c1 | 80.3% (inactive)
CC(=O)NS(=O)(=O)c1ccc(NC(=O)CSC2=NC(c3ccccc3)C(C(C)=O)=C(C)N2)cc1 (stereo not given) | 109% (inactive)
COc1ccc(C(=O)Nc2ccc(-c3ccc4c(c3)NC(=O)/C4=C\c3ccc[nH]3)cc2)cc1 | -4.15% (active)
COc1ccc(-c2nc(S(=O)(=O)c3ccc(C)cc3)c(S(C)(=O)=O)o2)cc1 | 72.1% (inactive)
Nc1nc(Nc2ccccc2)nn1Cc1c(Cl)cccc1Cl | 30.4% (inactive)
CCOP(=O)(OCC)O[C@H]1CC[C@]2(C)[C@H]3CC[C@@H]4[C@@H]([C@](C)(O)CCC=C(C)C)CC[C@@]4(C)[C@]3(C)CC[C@H]2C1(C)C | 20.9% (inactive)
O=C1c2ccccc2C(=O)c2c1c(C(=O)c1ccc(Cl)cc1)n1c2ccc2c3ccccc3ccc21 | 103% (inactive)
C=CC(=O)Nc1nc(-c2cccc(NS(=O)(=O)c3cccc4c(N(C)C)cccc34)c2)cs1 | 6.89% (active)
CS(=O)(=O)Nc1ccc(-c2ccc3c(c2)ncn3-c2ccc(NC(=O)Nc3ccc(Cl)c(C(F)(F)F)c3)cc2)cc1 | -51% (active)
Cc1cc2nc3c4ccccc4n(CCO)c3nc2cc1C | 69.7% (inactive)
COc1ccc(-c2ccc(/C=N/NC(=O)c3[nH]c4ccc(Br)cc4c3-c3ccccc3)o2)cc1 | 44.1% (inactive)
O=C(Nc1cccc(C(F)(F)F)c1)c1cncc(C#Cc2cnc3ccc(N4CCOCC4)nn23)c1 | -4.93% (active)

Compound | growth
CC1=N/C(=C\c2ccc(N(C)C)cc2)C(=O)N1CCc1ccc(S(N)(=O)=O)cc1 | 98.3% (inactive)
O=C(NO)c1ccc(-c2nc3ccc4[nH]ncc4c3c3c2CCCC3)cc1 | -28.8% (active)
Cc1noc2c(Cc3ccc([N+](=O)[O-])cc3)nn(CC(=O)N/N=C/c3ccc(Cl)cc3)c(=O)c12 | 8.93% (active)
COc1cc(/C=C/C(=O)c2ccc(F)cc2)ccc1Oc1nc(Nc2ccc(F)cc2)nc(N(C)C)n1 | 53.7% (inactive)
O=C(CSc1nnc(-c2ccc3nc(-c4ccccc4)[nH]c3c2)o1)Nc1ccc(Cl)cc1 | 31.4% (inactive)
O=C(CNc1nc(-c2ccccc2)cs1)Nc1ccccc1 | -2.46% (active)
CC1(c2ccccc2)NC(=O)N(CC(=O)Nc2ccc(C(=O)/C=C/c3ccc(Br)cc3)cc2)C1=O (stereo not given) | 43.4% (inactive)
COC(=O)C[C@](O)(CCCC(C)(C)O)C(=O)O[C@H]1C(OC)=C[C@@]23CCC(=O)N2CCc2cc4c(cc2[C@@H]13)OCO4 | 79.4% (inactive)
CN1CCN(Cc2ccc(C(=O)Nc3cccc(Nc4ccc5cc(O)ccc5n4)c3)cc2C(F)(F)F)CC1 | 26.5% (inactive)
Cc1ccc(-c2nc(Nc3ccccc3C(=O)O)c3ccccc3n2)cc1 | 15.3% (inactive)
Cn1c(O)c(N=Nc2nc(-c3cc4ccccc4oc3=O)cs2)c2cc(Br)ccc21 | 52% (inactive)
COc1ccccc1NCc1ccc(CO)n1-c1ccc(C)cc1 | 81.3% (inactive)
COc1ccccc1C(=O)NNC(=O)CSc1nc2c(c(=O)[nH]1)CCCC2 | 83.6% (inactive)
CC(=O)NNc1ccc2nnc(-c3ccc(Br)cc3)n2n1 | 87.8% (inactive)
N#Cc1c(-c2ccc(Cl)cc2)cc(-c2ccccc2)nc1OCc1ccccc1 | 74.7% (inactive)
CC(=O)Nc1ccc(-c2cn(-c3cccc(C(=O)Nc4cc(CN5CCOCC5)cc(C(F)(F)F)c4)c3)nn2)cn1 | -74% (active)
S=c1nc(-c2ccccc2)cc(-c2cc3ccccc3nc2Cl)[nH]1 | 76.8% (inactive)
COc1cc(C2CC(c3ccccc3)=Nc3c(N)nc(N)nc3N2)ccc1Oc1nc(Nc2ccc(F)cc2)nc(N(C)C)n1 (stereo not given) | 40.4% (inactive)
O=C(NC(=S)N1CCN(c2ncnc3c2cnn3-c2ccccc2)CC1)c1ccc(Cl)cc1 | 52.3% (inactive)
O=C1CCC(N2Cc3c(NCc4ccc(-c5ccccc5)cc4)cccc3C2=O)C(=O)N1 (stereo not given) | 55.1% (inactive)
